For orientation: Inhibition means the percentage by which the read-out fell short of the control. Low values mean little suppression, high ones strong suppression.

Format in all cases: functional
Assay [1] has as its system Plasmodium falciparum. Put plainly: GSK_TCMDC: Inhibition of Plasmodium falciparum 3D7 in whole red blood cells, using parasite LDH activity as an index of growth. Test compounds present at 2uM.
Assay [2] relates to Plasmodium falciparum. Briefly: GSK_TCMDC: Inhibition of Plasmodium falciparum Dd2 in whole red blood cells, using parasite LDH activity as an index of growth. Test compounds present at 2uM.
The subject of the next assay is HepG2. Put plainly: GSK_TCMDC: Percent inhibition of human HepG2 cell line. Test compounds present at 10uM.

Take `O=C(/C=C/c1ccc(Cl)c(Cl)c1)NCCCCCN1CCC(NC(=S)Nc2ccc(Cl)cc2)CC1`: the Inhibition in the assay on Plasmodium falciparum [1] was determined as 99%; with Plasmodium falciparum [2] it was 41%; in the assay on HepG2, 62%.
The corresponding values for `Cc1cc(C(F)(F)F)cc(-n2ncc(-c3ccc(C(=O)NCCNCc4ccccc4)cc3)c2N)n1.O=C(O)C(F)(F)F` are 91%, 9% and 98%.
On the same counts, the results for `CN1CCN(Cc2ccc(-c3ccc4ncnc(Nc5ccc(OCc6ccccc6)cc5)c4c3)o2)CC1` are 97%, 90% and 9%.
On the same counts, the results for `O=c1cc(NCCC(CNCc2ccc(Br)o2)NCc2cc(Br)cc(Br)c2)[nH]c2ccccc12` (configuration not stated) are 98%, 90% and 2%.
Regarding `CCc1ccc(CN2CCC(CNC(=O)c3cc(-c4ccccc4Cl)cs3)C2)cc1.O=C(O)C(F)(F)F` (configuration not stated), the Inhibition was found to be 98% with Plasmodium falciparum [1], 0% in the assay on Plasmodium falciparum [2] and 14% in the assay with HepG2.
As to `CCc1c(CCNCCCCCCNCc2ccc3c(c2CC)OCO3)ccc(OC)c1OC.Cl`, the results for the Inhibition with Plasmodium falciparum [1], in the assay with Plasmodium falciparum [2] and in the assay on HepG2 were 100%, 19% and 38%, respectively.
Turning to `CCOc1ccc(C(Cc2ccccc2)NC(=O)c2cccnc2)cc1OCC` (configuration not stated), the Inhibition came out at 100% in the assay with Plasmodium falciparum [1], 98% in the assay on Plasmodium falciparum [2] and 0% with HepG2.
On the same counts, the results for `O=C(Nc1cccc(-c2nc3ccccc3[nH]2)c1)c1ccc(-c2cccc([N+](=O)[O-])c2)o1` are 93%, 28% and 22%.
Take `N#Cc1ccc(CN2CCC(NC(=O)c3ccc(-c4nnc(-c5cccc6ccccc56)o4)cc3)CC2)cc1`: the Inhibition in the assay on Plasmodium falciparum [1] stood at 98%; in the assay on Plasmodium falciparum [2], 14%; in the assay on HepG2, 37%.
On to `N#Cc1ccc2c(c1)CN(C1CCC(NC(=O)c3cc(-c4ccc(Cl)cc4)cs3)CC1)CCC2` (configuration not stated), for which the Inhibition was determined as 100% in the assay on Plasmodium falciparum [1], 99% in the assay on Plasmodium falciparum [2] and 36% in the assay with HepG2.
In the case of `Cc1cc(N[C@@H](Cc2ccccc2)C(=O)NC2CCCC2)nc(NCCc2ccc(F)cc2)n1.O=C(O)C(F)(F)F`, the Inhibition in the assay on Plasmodium falciparum [1] is 100%; in the assay on Plasmodium falciparum [2], 61%; in the assay on HepG2, 21%.
The corresponding values for `O=C(/C=C/c1ccc(Cl)c(Cl)c1)NCCCCCN1CCC(NC(=S)Nc2ccc(F)cc2F)CC1` are 100%, 18% and 20%.
The corresponding values for `CN1CCN(c2cc(-c3ccncc3)nc(-c3cccnc3)n2)CC1` are 100%, 98% and 13%.
With `CCOc1cc(NCCSCc2nc[nH]c2C)nc2ccccc12`, the Inhibition in the assay with Plasmodium falciparum [1] was 92%; in the assay with Plasmodium falciparum [2], 10%; in the assay with HepG2 it was 4%.
For `CN(C)c1ccc(CN2CCC(CNC(=O)c3cc(-c4ccccc4Cl)cs3)C2)cc1.O=C(O)C(F)(F)F` (configuration not stated), the results for the Inhibition with Plasmodium falciparum [1], in the assay on Plasmodium falciparum [2] and with HepG2 were 91%, 5% and 29%, respectively.
The corresponding values for `CC(C)Nc1nc(NCCc2c[nH]cn2)nc(Nc2ccc(Oc3ccccc3)cc2)n1` are 95%, 9% and 0%.
On the same counts, the results for `O=C(CCc1c[nH]cn1)Nc1cccc(-c2ccc(-c3nc4ccccc4[nH]3)cc2)c1` are 100%, 60% and 24%.
For `Cl.O=c1cc(NCCCNCc2scc(I)c2I)[nH]c2ccccc12`, the figures for the Inhibition in the assay with Plasmodium falciparum [1], in the assay on Plasmodium falciparum [2] and in the assay with HepG2 were 100%, 73% and 0%, respectively.
Turning to `Cc1n[nH]c2ccc(-c3ccc4nccc(N5CCC(N)CC5)c4c3)cc12.Cl`, the results for the Inhibition in the assay on Plasmodium falciparum [1], in the assay with Plasmodium falciparum [2] and in the assay on HepG2 were 100%, 100% and 67%, respectively.
Take `CC(Nc1ccc2c(c1)OCCO2)C(=O)Nc1cc(C(F)(F)F)ccc1N1CCOCC1` (configuration not stated): the results for the Inhibition in the assay on Plasmodium falciparum [1], in the assay on Plasmodium falciparum [2] and in the assay on HepG2 were 98%, 70% and 0%, respectively.
On the same counts, the results for `CN(C)Cc1cccc(-c2ccc(NC(=O)c3ccc4c(=O)n(CC5CCCO5)cnc4c3)cc2)c1` (configuration not stated) are 97%, 14% and 28%.
Take `CC(=O)Nc1ncc(C(=O)Nc2cccc(-c3cccc(-c4nc5cc(F)ccc5[nH]4)c3)c2)s1`: the Inhibition was 100% with Plasmodium falciparum [1], 93% with Plasmodium falciparum [2] and 27% in the assay with HepG2.
On the same counts, the results for `Cc1[nH]c(C)c(-c2ccc(-c3ccc(C#N)cc3)nc2)c(=O)c1Br` are 97%, 87% and 5%.
The corresponding values for `Cc1ccc(O)cc1Nc1ccnc2ccc(C(C)(C)C)cc12` are 100%, 100% and 6%.
On the same counts, the results for `CCCSc1nc2c(c(=O)n1Cc1ccco1)C1(CCCCC1)Cc1ccccc1-2` are 100%, 95% and 0%.
For the molecule `CC1CN(CCCn2c3ccccc3c3ccc(C(=O)CCCN(C)C)cc32)CC(C)N1.Cl` (configuration not stated), the Inhibition in the assay with Plasmodium falciparum [1] amounted to 100%; in the assay on Plasmodium falciparum [2], 6%; in the assay with HepG2, 26%.
The corresponding values for `Cc1cc(N(C)C2CCN(CC3CCCCC3)C2)nc(Nc2ccc(Br)cc2)n1` (configuration not stated) are 98%, 38% and 14%.
`Cc1[nH]c(C)c(-c2ccc(CCc3ccc(F)cc3F)cc2)c(=O)c1Cl`: the Inhibition in the assay on Plasmodium falciparum [1] was 98%; with Plasmodium falciparum [2] it was 97%; with HepG2, 5%.
The corresponding values for `CCN(CC)c1ccc2nc(N)nc(N)c2c1Cl.Cl` are 92%, 1% and 62%.
